In PubChem BioAssay (Tox21):
Records with an inconclusive call do not appear. The source made the active and inactive calls. Unless noted, the call rests on the fitted dose curve; in most records, active means well fitted curve in the direction sought with a large enough effect in the repeat runs; inconclusive means weak or mixed curves; inactive means no such curve, though single readings can be large; an effect the other way counts as inactive or inconclusive.

Tests used:
[1] = target: Estrogen receptor beta (Homo sapiens) (UniProt Q92731); test: qHTS assay to identify small molecule agonists of the estrogen receptor beta (ER-beta) signaling pathway (AID 1259377; active means well fitted activation curve with a large enough effect in the signal ratio in the repeat runs, not every such curve was filed as active; the % refers to the signal ratio)
How it was run: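 A UAS-controlled beta-lactamase reporter in ER-beta-UAS-bla HEK293T cells reports receptor activation. Compounds act for 16 hr at 37C in 2% charcoal-stripped serum, and a FRET substrate is read by fluorescence after 2 hours.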

[2] = target: Estrogen receptor beta (Homo sapiens) (UniProt Q92731); test: qHTS assay to identify small molecule antagonists of the estrogen receptor beta (ER-beta) signaling pathway (AID 1259378; active means well fitted inhibition curve with a large enough effect in the signal ratio in the repeat runs, not every such curve was filed as active; the % refers to the signal ratio)
How it was run: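 ER-beta-UAS-bla HEK293T (GripTite) cells in 2% charcoal-stripped FBS medium were preincubated 6 hr at 37C, dosed with compound, then stimulated with 1 nM E2 (final) for 16 hr; beta-lactamase reporter read by B/G FRET fluorescence after 2 hr substrate loading.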

[3] = qHTS assay to identify small molecule agonists of the androgen receptor (AR) signaling pathway in the presence of an antagonist - cell viability counter screen (AID 1259379);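 further: MDA-kb2 human breast cancer cells carrying an MMTV luciferase reporter; series mostly up to about 92 µM; nearly all actives have a fitted effect of over 25% in size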
How it was run: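 MDA-kb2 viability measured by CellTiter-Fluor fluorescence in the same wells as the luciferase signal; nilutamide 3.0uM final; 15-point compound titration; 16 hr at 37C.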

[4] = qHTS assay to identify small molecule agonists of the estrogen receptor beta (ER-beta) signaling pathway - cell viability counter screen (AID 1259380); further: nearly all actives have a fitted effect of over 30% in size
How it was run: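 Measured: luminescence from CellTiter-Glo after 30 min at room temperature, added to wells already read for the LiveBLAzer FRET reporter (2 hr substrate); ER-beta-UAS-bla HEK293T cells had 16 hr compound treatment at 37C, 5% CO2.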

[5] = qHTS assay to identify small molecule antagonists of the estrogen receptor beta (ER-beta) signaling pathway - cell viability counter screen (AID 1259382); further: series mostly up to about 92 µM; nearly all actives have a fitted effect of over 55% in size
How it was run: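 Readout: luminescence, CellTiter-Glo, same wells as bla assay. System: ER-beta-UAS-bla GripTite HEK293T, 2% charcoal-stripped FBS. Exposure: compounds plus 1nM 17-beta-estradiol, 16 hr, 37C.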

[6] = qHTS assay to identify small molecule agonists or antagonists of the thyroid stimulating hormone receptor (TSHR) signaling pathway - wild type cell line counter screen (AID 1259384; calls by dose curve)
How it was run: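 Wild-type HEK293 cells were plated 18 h at 37 C/5% CO2, pin-dosed with compound plus Ro20-1724 medium, held 30 min at room temperature, then given cAMP-d2 and anti-cAMP-cryptate; fluorescence was read after 1 h. Fifteen concentrations, triplicate.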

[7] = target: Thyrotropin receptor (Homo sapiens) (UniProt P16473); test: qHTS assay to identify small molecule antagonists of the thyroid stimulating hormone receptor (TSHR) signaling pathway (AID 1259385; calls by dose curve; further: nearly all actives have a fitted effect of over 20% in size)
How it was run: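 TSHR-HEK293 cells were plated and held 18 h at 37C/5% CO2, then given compound plus Ro20-1724 and stimulated with TSH at 1.5 ng/mL final. After 30 min at room temperature, cAMP was detected with cAMP-d2/anti-cAMP-cryptate (1 h) by fluorescence.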

[8] = qHTS assay to identify small molecule agonists of the estrogen receptor alpha (ER-alpha) signaling pathway in the presence of an antagonist - cell viability counter screen (AID 1259386);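 further: series mostly up to about 92 µM; cells exposed to compounds for 22 h at 37 °C before the viability read; nearly all actives have a fitted effect of over 30% in size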
How it was run: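 The test measures whether compounds kill ER-alpha reporter cells (VM7Luc4E2) under antagonist co-treatment (ICI-182,780, 10.0nM). Fluorescence from CellTiter-Fluor is read after a 22hr exposure.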

[9] = target: Estrogen receptor (Homo sapiens) (UniProt P03372); test: qHTS assay to identify small molecule agonists of the estrogen receptor alpha (ER-alpha) signaling pathway in the presence of an antagonist (AID 1259383; calls by dose curve; further: top concentration of the series differs between compounds; nearly all actives have a fitted effect of over 15% in size)
How it was run: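 Quantitative HTS confirmation: compounds titrated at 15 concentrations onto estrogen-deprived VM7Luc4E2 cells carrying a four-ERE luciferase construct, with ICI-182,780 present at 10.0nM final. Signal is luminescence after 22hr exposure.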

[10] = target: Androgen receptor (Homo sapiens) (UniProt P10275); test: qHTS assay to identify small molecule agonists of the androgen receptor (AR) signaling pathway in the presence of an antagonist (AID 1259381; calls by dose curve; further: nearly all actives have a fitted effect of over 15% in size)
How it was run: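 Luminescent ONE-Glo read, 30min at room temperature, follows 16hr compound exposure (15 concentrations) of MDA-kb2 cells at 37C, 0% CO2, with nilutamide added at 3.0uM final.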

Measured: Potency

Thyrotropin receptor (Homo sapiens), sequence (P16473 whole entry, looked up): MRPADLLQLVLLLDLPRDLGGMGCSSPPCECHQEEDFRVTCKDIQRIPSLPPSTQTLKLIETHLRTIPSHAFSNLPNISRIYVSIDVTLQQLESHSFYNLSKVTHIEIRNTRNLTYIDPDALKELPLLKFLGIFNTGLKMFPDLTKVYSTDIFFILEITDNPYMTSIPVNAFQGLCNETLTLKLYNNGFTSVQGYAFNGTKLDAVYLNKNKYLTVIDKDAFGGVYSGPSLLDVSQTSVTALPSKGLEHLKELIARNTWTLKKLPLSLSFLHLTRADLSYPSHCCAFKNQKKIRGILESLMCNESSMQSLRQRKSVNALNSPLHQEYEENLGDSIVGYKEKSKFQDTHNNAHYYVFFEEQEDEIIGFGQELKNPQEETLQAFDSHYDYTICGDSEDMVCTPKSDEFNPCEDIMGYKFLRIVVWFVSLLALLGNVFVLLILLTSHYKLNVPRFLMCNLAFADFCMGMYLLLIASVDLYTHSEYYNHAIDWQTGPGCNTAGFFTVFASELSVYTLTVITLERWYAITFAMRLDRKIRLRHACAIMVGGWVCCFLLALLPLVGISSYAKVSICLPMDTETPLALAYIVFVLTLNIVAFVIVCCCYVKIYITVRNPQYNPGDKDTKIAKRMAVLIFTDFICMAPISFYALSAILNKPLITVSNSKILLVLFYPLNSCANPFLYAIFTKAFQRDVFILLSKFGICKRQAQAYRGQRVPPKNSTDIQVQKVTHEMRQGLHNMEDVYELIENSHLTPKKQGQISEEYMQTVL
Estrogen receptor beta (Homo sapiens), sequence (Q92731 whole entry, looked up): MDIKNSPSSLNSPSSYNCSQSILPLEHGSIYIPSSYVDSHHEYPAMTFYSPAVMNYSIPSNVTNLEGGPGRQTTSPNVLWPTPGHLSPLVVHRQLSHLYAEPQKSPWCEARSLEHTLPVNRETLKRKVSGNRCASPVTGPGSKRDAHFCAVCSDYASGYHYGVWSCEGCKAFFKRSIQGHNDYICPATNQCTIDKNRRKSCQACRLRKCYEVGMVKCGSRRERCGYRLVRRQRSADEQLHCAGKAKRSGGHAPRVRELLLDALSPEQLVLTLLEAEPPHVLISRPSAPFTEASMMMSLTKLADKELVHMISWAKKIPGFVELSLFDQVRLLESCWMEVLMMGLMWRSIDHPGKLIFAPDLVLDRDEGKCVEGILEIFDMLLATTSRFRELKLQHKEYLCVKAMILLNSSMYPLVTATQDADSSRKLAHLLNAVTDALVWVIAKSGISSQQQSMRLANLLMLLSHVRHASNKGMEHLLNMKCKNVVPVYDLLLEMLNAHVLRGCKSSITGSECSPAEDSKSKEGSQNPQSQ
Estrogen receptor (Homo sapiens), sequence (P03372 whole entry, looked up): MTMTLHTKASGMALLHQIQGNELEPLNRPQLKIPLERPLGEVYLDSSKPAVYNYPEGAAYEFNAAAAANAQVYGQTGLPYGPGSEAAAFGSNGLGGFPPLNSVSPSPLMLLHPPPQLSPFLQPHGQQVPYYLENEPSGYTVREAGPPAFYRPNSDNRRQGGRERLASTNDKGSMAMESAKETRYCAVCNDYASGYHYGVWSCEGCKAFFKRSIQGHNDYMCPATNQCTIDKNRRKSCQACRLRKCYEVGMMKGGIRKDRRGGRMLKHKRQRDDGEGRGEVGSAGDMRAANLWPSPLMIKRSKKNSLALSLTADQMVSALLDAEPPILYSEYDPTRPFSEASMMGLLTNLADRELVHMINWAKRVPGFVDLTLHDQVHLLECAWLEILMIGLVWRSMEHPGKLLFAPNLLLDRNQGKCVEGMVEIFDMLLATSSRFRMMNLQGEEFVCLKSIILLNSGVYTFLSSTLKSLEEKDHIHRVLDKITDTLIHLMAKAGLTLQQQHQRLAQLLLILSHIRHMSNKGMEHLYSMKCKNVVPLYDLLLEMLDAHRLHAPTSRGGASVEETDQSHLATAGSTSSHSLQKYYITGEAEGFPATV
Androgen receptor (Homo sapiens), sequence (P10275 whole entry, looked up): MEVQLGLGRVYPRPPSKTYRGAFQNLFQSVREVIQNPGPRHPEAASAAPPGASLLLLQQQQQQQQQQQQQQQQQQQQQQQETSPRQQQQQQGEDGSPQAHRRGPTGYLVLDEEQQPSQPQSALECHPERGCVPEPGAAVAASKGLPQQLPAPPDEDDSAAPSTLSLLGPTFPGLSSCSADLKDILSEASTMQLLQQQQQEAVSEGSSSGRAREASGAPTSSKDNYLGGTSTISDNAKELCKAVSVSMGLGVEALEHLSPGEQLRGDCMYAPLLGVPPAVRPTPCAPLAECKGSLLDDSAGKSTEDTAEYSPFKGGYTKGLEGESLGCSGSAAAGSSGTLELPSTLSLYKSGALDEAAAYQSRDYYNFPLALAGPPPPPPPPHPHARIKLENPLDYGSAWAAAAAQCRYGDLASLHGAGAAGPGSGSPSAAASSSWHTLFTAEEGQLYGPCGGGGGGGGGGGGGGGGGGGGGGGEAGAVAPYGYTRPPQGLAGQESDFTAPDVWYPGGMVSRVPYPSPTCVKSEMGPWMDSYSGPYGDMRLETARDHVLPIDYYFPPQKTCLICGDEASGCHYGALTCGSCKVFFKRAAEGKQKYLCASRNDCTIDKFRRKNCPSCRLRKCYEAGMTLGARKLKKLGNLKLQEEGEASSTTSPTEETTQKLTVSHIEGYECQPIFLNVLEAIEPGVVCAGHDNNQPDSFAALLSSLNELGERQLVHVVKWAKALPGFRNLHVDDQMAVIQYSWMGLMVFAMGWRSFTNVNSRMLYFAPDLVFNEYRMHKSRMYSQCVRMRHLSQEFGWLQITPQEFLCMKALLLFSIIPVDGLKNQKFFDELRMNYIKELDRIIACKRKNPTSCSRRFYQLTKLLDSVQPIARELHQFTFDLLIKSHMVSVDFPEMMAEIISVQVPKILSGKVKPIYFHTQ

c1ccc2c(c1)ccc1c3ccccc3ccc21
not listed: [9] | [10]
inactive: all other assays above

Cc1ccsc1/C=C/C1=NCCCN1C
not listed: [7] | [10]
inactive: all other assays above

Cc1ccccc1OCC(O)CO (stereo unspecified)
not listed: [9] | [10]
inactive: all other assays above

CCCCN
not listed: [6] | [7] | [10]
inactive: all other assays above

Nc1nnc(-c2cccc(Cl)c2Cl)c(N)n1
not listed: [6] | [9] | [10]
inactive: all other assays above

CCO[Si](CCCS)(OCC)OCC
not listed: [7] | [9] | [10]
inactive: all other assays above

CC(C)CCCC(C)(C)O
not listed: [6] | [10]
inactive: all other assays above

CC(C)CCCCOC(=O)c1ccccc1C(=O)OCCCCC(C)C
inactive: [1] | [2] | [3] | [4] | [5] | [8]

CCOCCOCCOCC
inactive: [1] | [2] | [3] | [4] | [5] | [8]

CCCCCCCCCCCCCC
not listed: [9] | [10]
inactive: all other assays above

CC(=O)N[C@@H](CCC(=O)O)C(=O)O
not listed: [6] | [9] | [10]
inactive: all other assays above

CCCCCCCCCCl
not listed: [9] | [10]
inactive: all other assays above

CCCC/C=C\CCCCCCCCCC=O
not listed: [9] | [10]
inactive: all other assays above

CC(CN)CC(C)(C)CCN (stereo unspecified)
inactive: [1] | [2] | [3] | [4] | [5] | [6]

NCCN1CCOCC1
not listed: [9] | [10]
inactive: all other assays above

COc1ccc(C2CNC(=O)C2)cc1OC1CCCC1 (stereo unspecified)
not listed: [6] | [9] | [10]
inactive: all other assays above

CCCCCCOC(=O)CC
not listed: [6] | [7] | [10]
inactive: all other assays above

NNc1nnc(NN)c2ccccc12
not listed: [6] | [9] | [10]
inactive: all other assays above

COc1ccc(-c2cc(=O)c3c(O)cc(O[C@@H]4O[C@H](CO[C@@H]5O[C@@H](C)[C@H](O)[C@@H](O)[C@H]5O)[C@@H](O)[C@H](O)[C@H]4O)cc3o2)cc1O
not listed: [6] | [7] | [10]
inactive: all other assays above

O=C1O[C@@H]2[C@@H](O)[C@H](O)O[C@@H]2[C@H]1O
not listed: [7] | [10]
inactive: all other assays above

OCCCCC(O)CO (stereo unspecified)
not listed: [9] | [10]
inactive: all other assays above

O=Cc1ccc(Cl)c(Cl)c1
not listed: [6] | [9] | [10]
inactive: all other assays above

O=C(NCC(O)CO)c1c(I)c(C(=O)NCC(O)CO)c(I)c(N(CCO)C(=O)CO)c1I (stereo unspecified)
not listed: [9] | [10]
inactive: all other assays above

CC(COC(C)(C)C)OCCCO (stereo unspecified)
not listed: [9] | [10]
inactive: all other assays above

BrCCCCCBr
not listed: [6] | [10]
inactive: all other assays above

CCCCC(CC)COCCO (stereo unspecified)
not listed: [6] | [10]
inactive: all other assays above

CCCC/C=C/C=C\C=O
not listed: [2] | [4]
inactive: all other assays above

COC(=O)[C@@H]1[C@H]2C[C@H]3c4[nH]c5ccccc5c4CCN3C[C@@H]2CC[C@@H]1O
not listed: [2] | [7] | [10]
inactive: all other assays above

Cc1c(I)c(=O)n(-c2ccccc2)n1C
not listed: [1] | [10]
inactive: all other assays above
